Results: PubChem BioAssay (NCATS)
Inconclusive results are not listed. Activity calls are given as the source filed them. Calls follow the shape of the dose curve; as a rule, active = well fitted inhibition curve with a large enough effect; inconclusive = small, poorly fitted or top-dose-only effect; inactive = flat fitted curve, though single readings scatter. Where a SMILES comes first, the peptide text is derived from it. [ ]: non-standard residue; d: D form. PhLac = O=C(O)[CH](O)Cc1ccccc1; NMeV = CN[CH](C(=O)O)C(C)C

Legend:
[1] = biological target: Glutathione peroxidase 1 (Homo sapiens) (UniProt P07203); experiment: Primary qHTS Assay for Inhibitors of Recombinant Selenoprotein Glutathione Peroxidase 1 (GPX1) (AID 1845191); also: nearly all actives have a fitted effect of over 65% in size
Summary of the method: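 10 nM GPX1 + cpd, 30 min RT; start w/ 1 mM GSH, 0.5 mM cumene hydroperoxide, 0.5 mM NADPH, 100 nM GR, 0.01% BSA; buffer 50 mM Tris-HCl pH 7.5, 2 mM EDTA, 150 mM NaCl; Fl 340/450, 0 & 15 min.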

[2] = biological target: Phospholipid hydroperoxide glutathione peroxidase GPX4 (Homo sapiens) (UniProt P36969); experiment: Primary qHTS Assay for Inhibitors of Recombinant Selenoprotein Glutathione Peroxidase 4 (GPX4) (AID 1845192); also: nearly all actives have a fitted effect of over 65% in size; as to activity change, negative = inhibition: series mostly up to about 50 µM; % is scaled to controls: 0 for no effect and ±100 for the full control effect
Summary of the method: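 NADPH consumption, followed by fluorescence at 340/450 nm between 0 and 15 min, reports GPX4 activity via coupled glutathione reductase (100 nM). Enzyme 200 nM was pre-exposed to compound 30 min; 0.5 mM cumene hydroperoxide and 1 mM GSH served as substrates.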

[3] = biological target: Luciferin 4-monooxygenase (Photinus pyralis) (UniProt P08659); experiment: Primary firefly luciferase (FLuc) qHTS assay for identification of artifact compounds. (AID 1845220); also: nearly all actives have a fitted effect of over 60% in size;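 as to activity change, negative = inhibition: series mostly up to about 54 µM; plate controls were DMSO vehicle for no effect and no enzyme for full effect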
Summary of the method: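 FLuc 10 nM; luciferin 10 uM; ATP 10 uM; Tris-acetate pH 7.6, Mg-acetate 10 mM; 15 min RT preincubation; 5 min reaction; luminescence.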

Glutathione peroxidase 1 (Homo sapiens), sequence (P07203 whole entry, looked up): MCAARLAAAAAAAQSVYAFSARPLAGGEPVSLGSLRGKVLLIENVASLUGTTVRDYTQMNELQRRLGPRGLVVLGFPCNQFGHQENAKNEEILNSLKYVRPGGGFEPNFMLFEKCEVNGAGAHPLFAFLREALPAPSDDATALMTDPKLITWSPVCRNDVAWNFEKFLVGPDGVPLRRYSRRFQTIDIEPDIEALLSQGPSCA
Phospholipid hydroperoxide glutathione peroxidase GPX4 (Homo sapiens), sequence (P36969 whole entry, looked up): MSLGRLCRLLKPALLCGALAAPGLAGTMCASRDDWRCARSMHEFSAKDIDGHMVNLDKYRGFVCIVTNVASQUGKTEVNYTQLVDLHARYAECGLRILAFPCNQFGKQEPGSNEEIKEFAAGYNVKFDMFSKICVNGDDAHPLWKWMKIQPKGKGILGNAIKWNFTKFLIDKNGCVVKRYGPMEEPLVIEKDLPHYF

CNC(=O)COC(=O)NCCC1CCN(c2cccc(C)n2)CC1
inactive: Potency [1] | Potency [2] | Potency [3]

CC1CCC2C(C)(C)CC(C)(CO)C2(O)C1C(=O)O (centres undefined)
inactive: Potency [1] | Potency [2] | Potency [3]

CCNC(=O)[C@@H]1CCCN1C(=O)[C@H](CCCN=C(N)N)NC(=O)[C@H](CC(C)C)NC(=O)[C@@H](C)NC(=O)[C@H](Cc1ccc(O)cc1)NC(=O)[C@H](CO)NC(=O)[C@H](Cc1c[nH]c2ccccc12)NC(=O)[C@H](Cc1cnc[nH]1)NC(=O)[C@@H]1CCC(=O)N1
inactive: Potency [1] | Potency [2] | Potency [3]

CO[C@@]12CC3[C@@H]([C@@H](O)[C@@H](OC(C)=O)C4[C@](C)(COC(C)=O)CCC[C@]34C)[C@@H](C)C1=CC(=O)O2 (some centres undefined)
inactive: Potency [1] | Potency [2] | Potency [3]

COC(=O)C1C(CC(C)=O)C=CC(O)C12Oc1cc(C)cc(O)c1C2=O (centres undefined)
inactive: Potency [1] | Potency [2] | Potency [3]

COc1cc(C(=O)OC[C@H]2O[C@H](O[C@@]3(CO)O[C@@H](CO)[C@H](O)[C@H]3O)[C@H](O)[C@@H](O)[C@@H]2O)ccc1O
inactive: Potency [1] | Potency [2] | Potency [3]

C=CC(C)(C)C12CC3C(=O)NC(Cc4cnc[nH]4)C(=O)N3C1Nc1ccccc12 (centres undefined)
inactive: Potency [1] | Potency [2] | Potency [3]

C[C@@H]1C(=O)O[C@H]2[C@H]1CC[C@@]1(C)C(=O)C=C[C@](C)(O)[C@H]21
inactive: Potency [1] | Potency [2] | Potency [3]

CN1C(=O)c2ccccc2-n2c(nc3ccccc3c2=O)/C1=C/c1ccccc1
inactive: Potency [1] | Potency [2] | Potency [3]

C/C(=C\CO)CC/C=C(\C)C(=O)O[C@H]1[C@H](OC2OC=C(C(=O)O)C3CCC(C)(O)C23)O[C@H](CO)[C@@H](O)[C@@H]1O (some centres undefined)
inactive: Potency [1] | Potency [2] | Potency [3]

C[C@@H]1O[C@@H](O[C@H]2[C@H](O)[C@@H](C(=O)O)O[C@@H](O[C@H]3CC[C@@]4(C)C(CC[C@]5(C)C4CC=C4C6CC(C)(C)CC[C@]6(C(=O)O)CC[C@]45C)C3(C)C)[C@@H]2O[C@@H]2O[C@H](CO)[C@@H](O)[C@H](O)[C@H]2O)[C@H](O)[C@H](O)[C@H]1O (some centres undefined)
inactive: Potency [1] | Potency [2] | outcome [3] inactive [at 11.6 µM]

C=CC1(C)CC2=CCC3C(C)(C(=O)O)CCCC3(C)C2CC1OC(C)=O (centres undefined)
inactive: Potency [1] | Potency [2] | Potency [3]

Cc1cc(N2CCCCC2)nc2ccccc12
inactive: Potency [1] | Potency [2] | Potency [3]

NC1CCC(N[C@@H]2C[C@H]2c2ccccc2)CC1 (some centres undefined)
inactive: Potency [1] | Potency [2] | Potency [3]

C=C1CC2C3(C)C(OC(C)=O)CC(=O)OC(C)(C)C3C(O)C(OC(C)=O)C2(C)C2C(=O)OC(C)C(=O)C12C (centres undefined)
inactive: Potency [1] | Potency [2] | Potency [3]

CC(C)C1(O[C@@H]2O[C@H](CO)[C@@H](O)[C@H](O)[C@H]2O)CC=C(CO)CC1 (some centres undefined)
inactive: Potency [1] | Potency [2] | Potency [3]

O=C(NCC(=O)N1CC[C@H](NC2CCC(O)(c3ccc(-c4ncccn4)cn3)CC2)C1)c1cccc(C(F)(F)F)c1 (some centres undefined)
inactive: Potency [1] | Potency [2] | Potency [3]

C=C(C(=O)O)[C@@H]1CC=C2CCC[C@H](C)[C@@]2(C)C1
inactive: Potency [1] | Potency [2] | Potency [3]

CC1(CO)CC2C(O)C(=O)C3(CO)CC3(C)C2C1 (centres undefined)
inactive: Potency [1] | Potency [2] | Potency [3]

CC(=O)c1c(O)cc2c(c1C)C(=O)CC(O)C2 (centres undefined)
inactive: Potency [1] | Potency [2] | Potency [3]

C=C1CC[C@H]2[C@@](C)(CCC[C@@]2(C)C(=O)O)[C@@H]1CCC(C)CCO (some centres undefined)
inactive: Potency [1] | Potency [2] | Potency [3]

C=C[C@H]1[C@H](O[C@@H]2O[C@H](CO)[C@@H](O)[C@H](O)[C@H]2O)OC=C(C(=O)OC)[C@H]1C[C@@H]1N[C@H](C(=O)O)Cc2c1[nH]c1ccccc21
inactive: Potency [1] | Potency [2] | Potency [3]

COC1CCCC/C(C)=C/C2C=C(C)C(C)C3C(CC(C)C)NC(=O)C23C(=O)C1 (centres undefined)
inactive: Potency [1] | Potency [2] | Potency [3]

CC1(C)O[C@]23C[C@H]1C[C@H](OC(=O)c1ccoc1)[C@]2(C)[C@@H](OC(=O)c1ccoc1)CCC3(C)O (some centres undefined)
inactive: Potency [1] | Potency [2] | Potency [3]

CC(=O)O[C@@H]1[C@H](O[C@@H]2OC[C@](O)(CO)[C@H]2O)[C@@H](O[C@@H]2O[C@@H](C)[C@H](O)[C@@H](O)[C@H]2O)[C@H](OC(=O)[C@]23CCC(C)(C)C[C@H]2C2=CCC4[C@@]5(C)C[C@H](O)[C@H](O[C@@H]6O[C@H](C(=O)O)[C@@H](O)[C@H](O)[C@H]6O)[C@@](C)(C(=O)O)C5CC[C@@]4(C)[C@]2(C)CC3)O[C@@H]1C (some centres undefined)
inactive: Potency [1] | Potency [2] | activity change, negative = inhibition [3] 3.99% [at 11.6 µM]

O=C(COc1ccc(Cl)cc1)NC1CCC(NC(=O)COc2ccc(Cl)cc2)CC1 (centres undefined)
inactive: Potency [1] | Potency [2] | Potency [3]

CC(=O)[C@@H]1CC[C@]2(C(=O)O)CC[C@]3(C)C(CCC4[C@@]5(C)CC[C@H](O)C(C)(C)C5CC[C@]43C)C12 (some centres undefined)
inactive: Potency [1] | Potency [2] | Potency [3]

CO[C@@H](Cc1ccc(OCCc2nc(-c3ccccc3)oc2C)c2ccsc12)C(=O)O
inactive: Potency [1] | Potency [2] | Potency [3]

C=C[C@H]1[C@H](O[C@@H]2O[C@H](CO)[C@@H](O)[C@H](O)[C@H]2O)OC=C2C(=O)OCC[C@]21O
inactive: Potency [1] | Potency [2] | Potency [3]

COc1cc(O[C@@H]2O[C@H](CO)[C@@H](O)[C@H](O)[C@H]2O)c(CCC(=O)OC[C@H]2O[C@@H](Oc3cc(OC)c(C4OC(=O)C(C)(O)C4O)cc3CCC(=O)O)[C@H](O)[C@@H](O)[C@@H]2O)cc1C1OC(=O)C(C)(O)C1O (some centres undefined)
inactive: Potency [1] | Potency [2] | activity change, negative = inhibition [3] 1.78% [at 11.6 µM]

CC1(C)CC[C@]2(C(=O)O)CC[C@]3(C)C(=CCC4[C@@]5(C)C[C@H](O)[C@H](O[C@@H]6OC[C@H](O)[C@H](O)[C@H]6O)[C@@](C)(CO)C5CC[C@]43C)[C@@H]2C1 (some centres undefined)
inactive: Potency [1] | Potency [2] | Potency [3]

CN1C(=O)N[C@@H](Cc2c[nH]c3c(Cl)cccc23)C1=O
inactive: Potency [1] | Potency [2] | Potency [3]

COc1cc2c(cc1O)C1(OC)Cc3ccc4c(c3C1N(C)CC2)OCO4 (centres undefined)
inactive: Potency [1] | Potency [2] | Potency [3]

CC(C)=CCC[C@](C)(O[C@@H]1O[C@H](CO[C@@H]2OC[C@@H](O)[C@H](O)[C@H]2O)[C@@H](O)[C@H](O)[C@H]1O)[C@H]1CC[C@]2(C)[C@@H]1[C@H](O)C[C@@H]1[C@@]3(C)CC[C@H](O[C@@H]4O[C@H](CO)[C@@H](O)[C@H](O)[C@H]4O[C@@H]4O[C@H](CO)[C@@H](O)[C@H](O)[C@H]4O)C(C)(C)[C@@H]3CC[C@]12C
inactive: Potency [1] | Potency [2] | Potency [3]

COCC(=O)N1CCc2cc(-c3csc(NC(=O)c4cc(OC)cc(OC)c4)n3)ccc21
inactive: Potency [1] | Potency [2] | Potency [3]

CC(C)C(C(=O)N1CCCC1C(=O)O)N(C)C(=O)C(O)Cc1ccccc1 (centres undefined) (H-[PhLac]-[NMeV]-Pro-OH; configuration not given here)
inactive: Potency [1] | Potency [2] | Potency [3]

COc1cc(C2Oc3c(O)cc(CCCO)cc3C2CO)ccc1O[C@H]1O[C@H](C)[C@@H](O)[C@H](O)[C@@H]1O (some centres undefined)
inactive: Potency [1] | Potency [2] | Potency [3]

CC1CCC2(C)C(CC(O)C(O)C23CO3)C1(C)CCC1=CC(O)OC1=O (centres undefined)
inactive: Potency [1] | Potency [2] | Potency [3]

CCCCN(CCCC)C(=O)CN1C[C@H](c2ccc3c(c2)OCO3)[C@@H](C(=O)O)[C@@H]1c1ccc(OC)cc1
inactive: Potency [1] | Potency [2] | Potency [3]

C[C@H]1[C@H](C)CC[C@]2(C(=O)O[C@@H]3O[C@H](CO)[C@@H](O)[C@H](O)[C@H]3O)CC[C@]3(C(=O)O)C(=CCC4[C@@]5(C)CC[C@H](O[C@@H]6O[C@H](CO)[C@@H](O)[C@H](O)[C@H]6O)C(C)(C)C5CC[C@]43C)[C@H]12 (some centres undefined)
inactive: Potency [1] | Potency [2] | outcome [3] inactive [at 11.6 µM]

COC(=O)C1C(c2ccc(O)cc2)C(C(=O)OC)C1c1ccc(O)cc1 (centres undefined)
inactive: Potency [1] | Potency [2] | Potency [3]

CC1CCC23COC(=O)C2=CC(O)CC3C1(C)CCC1=CC(=O)OC1O (centres undefined)
inactive: Potency [1] | Potency [2] | Potency [3]

CN1C(=O)c2ccccc2-n2c(nc3ccccc3c2=O)[C@@]12O[C@H]2c1ccccc1
inactive: Potency [1] | Potency [2] | Potency [3]

C[C@@H](O)[C@H](N)C(=O)N1CCC[C@H]1C(=O)N1CCC[C@H]1C(=O)N[C@H](C(N)=O)[C@@H](C)O (H-TPPT-NH2)
inactive: outcome [1] inactive [at 9.52 µM] | activity change, negative = inhibition [2] 2.51% [at 9.73 µM] | activity change, negative = inhibition [3] 3.24% [at 11.6 µM]

CC(CO[C@@H]1O[C@H](COC(=O)/C=C/c2ccc(O)c(O)c2)[C@@H](O)[C@H](O)[C@H]1O)C1(O)COC(=O)C1 (some centres undefined)
inactive: Potency [1] | Potency [2] | Potency [3]

O=C1N(CC2CCCCN2)CCN1c1ccccc1 (centres undefined)
inactive: Potency [1] | Potency [2] | Potency [3]

CN[C@@H]1[C@@H](O)[C@@H](O[C@@H]2[C@@H](O)[C@H](O[C@H]3O[C@H](CN)[C@@H](O)[C@H](O)[C@H]3O)[C@@H](N)C[C@H]2NC(=O)[C@@H](O)CN)OC[C@]1(C)O
inactive: Potency [1] | Potency [2] | Potency [3]

Nc1nonc1C(=Nc1ccc(F)c(Cl)c1)NO
inactive: Potency [1] | Potency [2] | Potency [3]

C=C1CCC2C(C)(C)CC(=O)CC2(C)C1CCC(C)CCOC(C)=O (centres undefined)
inactive: Potency [1] | Potency [2] | Potency [3]

CCn1cc(C2=NOC(C(=O)Nc3c(C)n(C)n(-c4ccccc4)c3=O)C2)c(C)n1 (centres undefined)
inactive: Potency [1] | Potency [2] | Potency [3]

O=C(NCc1ccc(OC(F)(F)F)cc1)C1c2ccccc2C(=O)N1C1CCOCC1 (centres undefined)
inactive: Potency [1] | Potency [2] | Potency [3]

NS(=O)(=O)NCCNc1nonc1C(=Nc1ccc(F)c(Br)c1)NO
inactive: Potency [1] | Potency [2] | Potency [3]

CCNC(=O)CCC/C=C\C[C@@H]1[C@@H](/C=C/C(O)CCc2ccccc2)[C@@H](O)C[C@@H]1O (some centres undefined)
inactive: Potency [1] | Potency [2] | Potency [3]
